Assay results reported in the supplement of paper PMC10849652.
Of roughly 8,800 targets only a part is listed; those with a hit were picked by preference. About 0.5% of all pairs of compound and target were hits.

Key:
Test in all cases: log2 fold change, soluble protein after heating vs DMSO (PISA); higher = thermal stabilisation; K562 lysate, 10 uM; active = over 0.2 and 3.5 SD of the protein, either way, in both replicates (recomputed)
erlotinib = compound: C#Cc1cccc(Nc2ncnc3cc(OCCOC)c(OCCOC)cc23)c1 [erlotinib]
Summary of the method: (§1)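 Dounce homogenisation of K562 pellets in PBS pH 7.4 with 1 mM MgCl2 produced a crude extract, used at 1 mg/mL protein. Exposure to 10 μM compound lasted 30 min, and aliquots were then heated for 3 min across 48°C-58°C, pooled and brought to 0.5% NP-40 at 4°C. The supernatant after 21,000xg for 90 min was quantified by TMTpro 16plex LC-MS/MS with channel sums equalised. Duplicate values are given as log-two fold change in thermal stability relative to solvent controls.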

[1] = compound: C/C(=N\NC(=O)C1=CC(=CC=C1)S(=O)(=O)N2CCOCC2)/C3=C(C=CC(=C3)Cl)O
Summary of the method: as §1

[2] = compound: C1=CC(=CC=C1C2=NC3=C(N2)C=C(C=C3)C(=O)N)OC4=CC=C(C=C4)Cl
Summary of the method: as §1

[3] = compound: C1=CC2=C(C=CC(=C2)/C=C\3/C(=O)NC(=NCC4=CC=CS4)S3)N=C1
Summary of the method: as §1

[4] = compound: C1=CC2=NC=CN=C2C=C1/C=C/3\C(=O)NC(=O)S3
Summary of the method: as §1

[5] = compound: C1=CC=C(C=C1)C2=NC(=C(N2)C3=CC=NC=C3)C4=CC(=C(C=C4)Cl)O
Summary of the method: as §1

[6] = compound: C1=CC=C2C(=C1)C3=NNC4=CC=CC(=C43)C2=O
Summary of the method: as §1

[7] = compound: C1CCN(C1)C(=O)NC2=CC=CC(=C2)NC3=NC=C(C(=N3)NCCC4=CN=CN4)Br
Summary of the method: as §1

[8] = compound: C1CN(CCC1(CC2=CC=C(C=C2)Cl)N)C3=NC=NC4=C3C=CN4
Summary of the method: as §1

IRAK-1-4 Inhibitor I = compound: C1COCCN1CCN2C3=CC=CC=C3N=C2NC(=O)C4=CC(=CC=C4)[N+](=O)[O-] [IRAK-1-4 Inhibitor I]
Summary of the method: as §1

ibrutinib = compound: C=CC(=O)N1CCC[C@@H](n2nc(-c3ccc(Oc4ccccc4)cc3)c3c(N)ncnc32)C1 [ibrutinib]
Summary of the method: as §1

[9] = compound: CC(=O)c1cnc2ccc(-c3cc(Cl)c(O)c(Cl)c3)nc2c1N[C@H]1CC[C@H](CN(C)C)CC1
Summary of the method: as §1

ralimetinib = compound: CC(C)(C)Cn1c(N)nc2ccc(-c3[nH]c(C(C)(C)C)nc3-c3ccc(F)cc3)nc21 [ralimetinib]
Summary of the method: as §1

[10] = compound: CC(C)(O)CC(=O)NCCn1ccc2ncnc(Nc3ccc(Oc4cccc(C(F)(F)F)c4)c(Cl)c3)c21
Summary of the method: as §1

[11] = compound: CC(C)C1=C2N=C(C=C(N2N=C1)NCC3=CC=CC=C3)NCCCCCCN
Summary of the method: as §1

[12] = compound: CC1=C(C(CC(=O)N1)C2=CC=C(C=C2)C(F)(F)F)C(=O)NC3=C(C=C4C(=C3)C=NN4)F
Summary of the method: as §1

[13] = compound: CC1=C(C2=C(C=C1)C(=O)C3=CC=CC=C3N2CCCN)C
Summary of the method: as §1

[14] = compound: CC1=C(C=C(C=C1)NC(=O)C2=CC(=CC=C2)C(C)(C)C#N)NC3=CC4=C(C=C3)N=CN(C4=O)C
Summary of the method: as §1

[15] = compound: CC1=C(C=C(C=C1)NC(=O)C2=CC(=CC=C2)N(C)C)NC(=O)C3=CC=C(C=C3)O
Summary of the method: as §1

[16] = compound: CC1=CC=C(C=C1)SC2=C3C=C(SC3=CN=C2)C(=O)N
Summary of the method: as §1

Measured: log2 fold change

SFN (UniProt P31947)
UniProt P31947, sequence (P31947 whole entry, looked up): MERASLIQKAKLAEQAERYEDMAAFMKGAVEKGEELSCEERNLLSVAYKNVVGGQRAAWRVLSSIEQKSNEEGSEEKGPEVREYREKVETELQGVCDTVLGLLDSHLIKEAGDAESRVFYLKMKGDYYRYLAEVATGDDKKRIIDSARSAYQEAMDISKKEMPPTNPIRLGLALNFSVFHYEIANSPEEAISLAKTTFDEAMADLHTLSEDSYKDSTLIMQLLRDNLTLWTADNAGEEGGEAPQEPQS
inactive: erlotinib 0.013 | [1] -0.239 | [2] -0.006 | [3] -0.053 | [4] -0.002 | [5] -0.004 | [6] 0.025 | [7] 0.012 | [8] -0.064 | IRAK-1-4 Inhibitor I -0.03 | ibrutinib 0.015 | [9] 0.01 | ralimetinib -0.002 | [10] 0.035 | [11] 0.016 | [12] 0.045 | [13] 0.031 | [14] -0.036 | [15] -0.004 | [16] -0.021

SMG1 (UniProt Q96Q15)
inactive: erlotinib -0.004 | [1] -0.031 | [2] -0.046 | [3] 0.009 | [4] 0.029 | [5] -0.022 | [6] -0.072 | [7] -0.036 | [8] 0.024 | IRAK-1-4 Inhibitor I -0.008 | ibrutinib 0.041 | [9] 0.017 | ralimetinib 0.044 | [10] -0.019 | [11] -0.003 | [12] 0.005 | [13] 0.027 | [14] 0.023 | [15] 0.017 | [16] 0.007

STN1 (UniProt Q9H668)
inactive: erlotinib -0.126 | [1] 0.049 | [2] 0.142 | [3] 0.075 | [4] -0.098 | [5] 0.019 | [6] -0.061 | [7] -0.045 | [8] 0.043 | IRAK-1-4 Inhibitor I 0.034 | ibrutinib 0.133 | [9] -0.187 | ralimetinib 0.151 | [10] -0.071 | [11] -0.056 | [12] 0.106 | [14] -0.016 | [15] 0.051 | [16] 0.035

SOX5 (UniProt P35711)
UniProt P35711, sequence (P35711 whole entry, looked up): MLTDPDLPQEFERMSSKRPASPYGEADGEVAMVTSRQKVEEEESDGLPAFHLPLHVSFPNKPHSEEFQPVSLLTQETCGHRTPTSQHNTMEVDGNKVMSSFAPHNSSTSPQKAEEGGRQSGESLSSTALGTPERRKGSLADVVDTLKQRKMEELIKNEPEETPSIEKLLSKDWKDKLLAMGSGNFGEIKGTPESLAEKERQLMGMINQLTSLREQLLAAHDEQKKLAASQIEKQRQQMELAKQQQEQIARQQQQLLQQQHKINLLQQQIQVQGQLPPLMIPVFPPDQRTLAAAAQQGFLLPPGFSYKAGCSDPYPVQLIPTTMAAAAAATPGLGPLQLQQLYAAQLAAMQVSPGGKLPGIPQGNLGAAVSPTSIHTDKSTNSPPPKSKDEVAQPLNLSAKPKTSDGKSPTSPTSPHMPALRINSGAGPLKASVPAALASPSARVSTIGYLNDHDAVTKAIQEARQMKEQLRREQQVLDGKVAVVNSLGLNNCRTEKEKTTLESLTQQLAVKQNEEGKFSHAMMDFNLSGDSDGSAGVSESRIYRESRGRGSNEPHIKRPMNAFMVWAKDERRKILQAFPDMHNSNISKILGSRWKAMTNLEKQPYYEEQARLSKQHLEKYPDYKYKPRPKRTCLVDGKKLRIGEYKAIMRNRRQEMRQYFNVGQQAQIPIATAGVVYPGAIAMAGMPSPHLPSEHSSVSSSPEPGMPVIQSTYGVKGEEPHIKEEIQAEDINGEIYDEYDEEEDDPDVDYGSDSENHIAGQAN
active: [3] 0.38
inactive: erlotinib -0.169 | [1] 0.08 | [2] 0.025 | [4] 0.131 | [5] 0.059 | [6] -0.239 | [7] 0.028 | [8] 0.154 | IRAK-1-4 Inhibitor I 0.044 | ibrutinib -0.064 | [9] 0.14 | ralimetinib -0.049 | [10] 0.02 | [11] 0.091 | [13] 0.053 | [14] 0.036 | [15] 0.088 | [16] -0.105

SLC25A44 (UniProt Q96H78)
inactive: erlotinib 0.117 | [1] -0.275 | [2] 0.055 | [3] -0.018 | [4] 0.025 | [5] -0.064 | [6] 0.145 | [7] -0.039 | [8] 0.037 | IRAK-1-4 Inhibitor I -0.053 | ibrutinib -0.006 | [9] 0.002 | ralimetinib 0.065 | [10] -0.322 | [11] -0.031 | [13] -0.017 | [14] 0.038 | [15] -0.118 | [16] 0.002

SH3BP2 isoform 4 (UniProt P78314)
inactive: erlotinib -0.037 | [1] 0.213 | [2] 0.001 | [3] 0.044 | [4] -0.103 | [5] 0.088 | [6] -0.073 | IRAK-1-4 Inhibitor I 0.03 | ibrutinib 0.096 | [9] -0.084 | ralimetinib 0.07 | [10] 0.137 | [11] -0.004 | [13] -0.297 | [14] 0.03 | [15] -0.126 | [16] 0.073

SMC2 (UniProt O95347)
UniProt O95347, sequence (O95347 whole entry, looked up): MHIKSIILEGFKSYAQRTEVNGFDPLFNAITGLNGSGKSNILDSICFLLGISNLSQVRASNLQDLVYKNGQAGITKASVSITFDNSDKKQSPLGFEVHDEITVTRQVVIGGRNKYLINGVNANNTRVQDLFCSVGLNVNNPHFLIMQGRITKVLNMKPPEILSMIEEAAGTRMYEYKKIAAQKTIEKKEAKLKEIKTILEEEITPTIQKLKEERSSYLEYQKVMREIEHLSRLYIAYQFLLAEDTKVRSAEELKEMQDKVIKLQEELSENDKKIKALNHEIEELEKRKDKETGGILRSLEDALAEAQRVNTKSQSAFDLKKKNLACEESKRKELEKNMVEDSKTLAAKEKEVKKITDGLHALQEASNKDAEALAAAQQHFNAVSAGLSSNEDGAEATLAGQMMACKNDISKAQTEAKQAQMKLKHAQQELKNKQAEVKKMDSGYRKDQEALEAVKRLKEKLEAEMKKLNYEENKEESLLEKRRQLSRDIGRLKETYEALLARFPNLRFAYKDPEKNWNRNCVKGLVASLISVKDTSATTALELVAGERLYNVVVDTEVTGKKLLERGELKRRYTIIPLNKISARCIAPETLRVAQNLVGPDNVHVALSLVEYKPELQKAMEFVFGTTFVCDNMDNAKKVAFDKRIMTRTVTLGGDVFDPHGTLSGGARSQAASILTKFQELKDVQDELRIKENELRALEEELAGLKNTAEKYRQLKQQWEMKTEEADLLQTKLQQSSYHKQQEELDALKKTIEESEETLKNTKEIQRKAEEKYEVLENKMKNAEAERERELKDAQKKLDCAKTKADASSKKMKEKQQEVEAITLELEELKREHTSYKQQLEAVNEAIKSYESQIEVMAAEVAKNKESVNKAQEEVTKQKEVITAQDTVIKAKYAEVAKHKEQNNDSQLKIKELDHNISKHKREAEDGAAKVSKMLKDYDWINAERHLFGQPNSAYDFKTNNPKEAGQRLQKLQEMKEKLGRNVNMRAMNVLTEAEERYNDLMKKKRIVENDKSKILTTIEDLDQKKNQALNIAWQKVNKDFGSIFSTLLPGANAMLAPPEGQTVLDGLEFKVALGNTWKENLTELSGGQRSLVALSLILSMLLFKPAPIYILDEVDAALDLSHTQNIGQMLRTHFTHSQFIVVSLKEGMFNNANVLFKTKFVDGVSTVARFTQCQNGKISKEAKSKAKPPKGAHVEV
inactive: erlotinib -0.001 | [1] -0.011 | [2] -0.011 | [3] 0.001 | [4] 0.012 | [5] 0.013 | [6] -0.036 | [7] 0.003 | [8] -0.008 | IRAK-1-4 Inhibitor I -0.019 | ibrutinib 0.014 | [9] -0.011 | ralimetinib -0.016 | [10] -0.008 | [11] 0.014 | [12] -0.012 | [13] 0 | [14] 0 | [15] 0.013 | [16] 0.001

SNRPD2 (UniProt K7EJB5)
inactive: erlotinib -0.076 | [1] 0 | [2] -0.036 | [3] -0.106 | [5] -0.12 | [6] 0.055 | [7] 0.088 | [8] 0.037 | IRAK-1-4 Inhibitor I -0.03 | [9] -0.004 | ralimetinib 0.142 | [10] -0.075 | [11] 0.014 | [12] 0.052 | [13] -0.022 | [14] -0.011 | [15] 0.069 | [16] -0.01

STOML2 (UniProt Q9UJZ1)
inactive: erlotinib -0.021 | [1] 0.018 | [2] 0.04 | [3] -0.049 | [4] 0.037 | [5] 0.012 | [6] -0.063 | [7] 0.023 | [8] 0.027 | IRAK-1-4 Inhibitor I 0.036 | ibrutinib 0.017 | [9] -0.012 | ralimetinib -0.015 | [10] -0.028 | [11] 0.033 | [12] -0.025 | [13] -0.04 | [14] 0 | [15] 0.002 | [16] -0.006

SLU7 (UniProt O95391)
inactive: erlotinib -0.02 | [1] -0.086 | [2] -0.021 | [3] 0.09 | [4] -0.026 | [5] 0.021 | [6] 0.036 | [7] -0.096 | [8] -0.041 | IRAK-1-4 Inhibitor I -0.07 | ibrutinib -0.084 | ralimetinib -0.013 | [10] -0.018 | [11] 0.045 | [12] -0.029 | [13] -0.015 | [14] 0 | [15] -0.031

STK26 (UniProt Q9P289)
inactive: erlotinib 0.008 | [1] -0.007 | [2] -0.005 | [3] -0.009 | [4] 0.002 | [5] -0.002 | [6] 0.06 | [7] 0.03 | [8] -0.011 | IRAK-1-4 Inhibitor I -0.018 | ibrutinib -0.043 | [9] 0.113 | ralimetinib -0.018 | [10] 0.004 | [11] -0.015 | [12] -0.021 | [13] 0.006 | [14] -0.028 | [15] 0.035 | [16] -0.025

SLCO4A1 (UniProt Q96BD0)
UniProt Q96BD0, sequence (Q96BD0 whole entry, looked up): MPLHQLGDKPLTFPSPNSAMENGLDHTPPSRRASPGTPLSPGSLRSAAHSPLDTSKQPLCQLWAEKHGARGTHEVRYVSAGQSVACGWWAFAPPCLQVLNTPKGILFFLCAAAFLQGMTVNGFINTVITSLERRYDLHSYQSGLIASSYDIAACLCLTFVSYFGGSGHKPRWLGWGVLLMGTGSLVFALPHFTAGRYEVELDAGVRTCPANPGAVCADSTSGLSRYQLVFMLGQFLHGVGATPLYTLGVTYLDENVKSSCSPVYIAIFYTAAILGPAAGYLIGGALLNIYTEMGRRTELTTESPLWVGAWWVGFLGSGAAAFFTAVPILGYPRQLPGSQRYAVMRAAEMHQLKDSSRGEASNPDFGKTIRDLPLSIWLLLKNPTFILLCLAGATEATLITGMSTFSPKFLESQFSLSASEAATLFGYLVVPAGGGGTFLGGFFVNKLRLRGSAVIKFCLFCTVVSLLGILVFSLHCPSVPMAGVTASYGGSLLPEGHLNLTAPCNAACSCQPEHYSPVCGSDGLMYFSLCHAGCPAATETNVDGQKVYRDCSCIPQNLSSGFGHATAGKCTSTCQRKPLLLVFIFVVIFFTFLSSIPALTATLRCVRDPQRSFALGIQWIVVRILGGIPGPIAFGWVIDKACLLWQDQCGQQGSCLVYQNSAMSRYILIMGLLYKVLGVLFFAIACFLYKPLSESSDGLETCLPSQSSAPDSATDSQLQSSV
inactive: [4] 0.08 | ibrutinib 0.081 | [12] 0.115

TAF1B (UniProt Q53T94)
UniProt Q53T94, sequence (Q53T94 whole entry, looked up): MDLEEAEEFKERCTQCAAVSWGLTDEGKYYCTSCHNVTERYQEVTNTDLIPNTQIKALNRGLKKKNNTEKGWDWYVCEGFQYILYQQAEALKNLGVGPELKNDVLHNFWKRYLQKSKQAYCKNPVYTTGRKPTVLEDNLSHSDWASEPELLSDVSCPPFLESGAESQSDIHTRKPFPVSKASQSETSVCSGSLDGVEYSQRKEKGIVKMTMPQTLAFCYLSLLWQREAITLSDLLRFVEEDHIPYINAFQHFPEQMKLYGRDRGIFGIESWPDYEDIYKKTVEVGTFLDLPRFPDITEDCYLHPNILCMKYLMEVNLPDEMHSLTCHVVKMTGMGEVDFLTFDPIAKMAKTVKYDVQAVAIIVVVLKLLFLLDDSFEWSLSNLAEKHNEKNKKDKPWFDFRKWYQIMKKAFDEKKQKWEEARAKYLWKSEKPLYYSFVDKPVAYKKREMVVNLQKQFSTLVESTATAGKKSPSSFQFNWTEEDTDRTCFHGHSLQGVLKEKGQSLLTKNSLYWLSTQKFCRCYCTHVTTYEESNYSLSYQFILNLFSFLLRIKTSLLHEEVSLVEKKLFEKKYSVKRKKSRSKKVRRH
inactive: [1] -0.283 | [3] -0.123 | [4] -0.001 | [5] 0.024 | [6] 0.013 | [7] 0.345 | [8] 0.123 | IRAK-1-4 Inhibitor I -0.061 | ibrutinib -0.156 | [9] 0.095 | ralimetinib 0.043 | [10] -0.112 | [12] 0.419 | [13] -0.101 | [14] 0.032 | [15] 0.006 | [16] 0.138

SMIM1 (UniProt B2RUZ4)
UniProt B2RUZ4, sequence (B2RUZ4 whole entry, looked up): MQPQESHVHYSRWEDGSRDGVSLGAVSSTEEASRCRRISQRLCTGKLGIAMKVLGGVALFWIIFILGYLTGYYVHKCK
inactive: erlotinib 0.172 | [2] -0.145 | [4] -0.114 | [5] 0.063 | [7] 0.086 | [8] -0.016 | IRAK-1-4 Inhibitor I -0.214 | ibrutinib 0.018 | [9] 0.005 | ralimetinib 0.054 | [10] 0.036 | [11] 0.081 | [12] -0.132 | [14] -0.042 | [15] -0.021 | [16] 0.058

SPAG1 (UniProt Q07617)
active: [4] 1.01
inactive: [1] -0.045 | [3] -0.089 | [5] -0.034 | [6] -0.063 | IRAK-1-4 Inhibitor I 0.042 | ibrutinib 0.034 | [9] 0.282 | ralimetinib -0.017 | [10] -0.17 | [14] 0.15 | [15] 0.079 | [16] -0.198

TAOK2 (UniProt Q9UL54)
UniProt Q9UL54, sequence (Q9UL54 whole entry, looked up): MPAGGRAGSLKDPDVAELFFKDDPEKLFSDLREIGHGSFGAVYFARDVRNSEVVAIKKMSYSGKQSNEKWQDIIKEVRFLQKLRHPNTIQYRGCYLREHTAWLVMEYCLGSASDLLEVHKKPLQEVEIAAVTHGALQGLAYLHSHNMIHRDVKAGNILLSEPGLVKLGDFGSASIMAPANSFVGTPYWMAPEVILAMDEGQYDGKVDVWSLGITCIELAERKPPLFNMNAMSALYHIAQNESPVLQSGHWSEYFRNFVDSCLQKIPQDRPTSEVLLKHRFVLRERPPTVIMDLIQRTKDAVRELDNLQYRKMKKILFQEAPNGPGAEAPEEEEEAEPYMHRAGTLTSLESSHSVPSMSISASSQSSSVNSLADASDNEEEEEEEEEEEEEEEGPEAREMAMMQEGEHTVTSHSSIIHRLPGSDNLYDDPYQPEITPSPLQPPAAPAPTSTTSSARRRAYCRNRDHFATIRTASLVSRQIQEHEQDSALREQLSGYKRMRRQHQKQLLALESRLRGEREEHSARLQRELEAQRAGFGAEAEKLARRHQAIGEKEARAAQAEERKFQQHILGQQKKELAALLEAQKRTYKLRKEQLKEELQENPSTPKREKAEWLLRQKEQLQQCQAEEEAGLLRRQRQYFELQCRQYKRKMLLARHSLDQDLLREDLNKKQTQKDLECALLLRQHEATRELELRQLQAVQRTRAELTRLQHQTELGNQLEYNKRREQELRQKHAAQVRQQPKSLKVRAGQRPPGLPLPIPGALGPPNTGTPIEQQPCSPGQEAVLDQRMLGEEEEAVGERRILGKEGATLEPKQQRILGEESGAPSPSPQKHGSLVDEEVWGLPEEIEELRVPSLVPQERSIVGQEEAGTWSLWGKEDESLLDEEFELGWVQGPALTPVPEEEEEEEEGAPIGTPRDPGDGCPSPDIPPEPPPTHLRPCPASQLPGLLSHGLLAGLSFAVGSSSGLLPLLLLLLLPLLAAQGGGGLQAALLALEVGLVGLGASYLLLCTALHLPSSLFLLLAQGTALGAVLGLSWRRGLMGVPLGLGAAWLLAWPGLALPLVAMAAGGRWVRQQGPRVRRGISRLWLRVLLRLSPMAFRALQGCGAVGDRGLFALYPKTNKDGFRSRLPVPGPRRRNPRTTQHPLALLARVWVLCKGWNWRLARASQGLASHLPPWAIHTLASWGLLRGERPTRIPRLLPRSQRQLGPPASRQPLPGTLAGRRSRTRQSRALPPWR
inactive: [1] 0.006 | [3] -0.034 | [4] 0.072 | [5] -0.031 | [7] 0.038 | [8] 0.058 | IRAK-1-4 Inhibitor I 0.072 | ibrutinib -0.009 | [9] 0.151 | ralimetinib -0.035 | [10] -0.033 | [12] -0.072 | [13] -0.053 | [14] -0.037 | [15] -0.044 | [16] 0.024
active: [6] 0.729

TAF11 (UniProt Q15544)
UniProt Q15544, sequence (Q15544 whole entry, looked up): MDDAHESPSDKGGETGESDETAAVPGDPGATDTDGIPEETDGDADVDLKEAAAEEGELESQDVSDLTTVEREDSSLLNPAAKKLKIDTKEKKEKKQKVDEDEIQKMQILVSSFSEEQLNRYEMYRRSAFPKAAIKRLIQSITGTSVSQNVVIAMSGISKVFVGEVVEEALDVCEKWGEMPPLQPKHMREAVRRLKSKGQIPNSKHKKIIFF
inactive: [1] 0.174 | [3] -0.144 | [5] -0.04 | [6] 0.124 | [7] -0.242 | [8] 0.071 | IRAK-1-4 Inhibitor I 0.051 | [9] -0.013 | ralimetinib 0.027 | [10] 0.008 | [12] 0.015 | [13] 0.115 | [14] 0.052 | [15] 0.072 | [16] -0.114
